# Laboratory results published in PubChem BioAssay (NCATS).
# Records with an inconclusive call do not appear. Entries that show only a call come without a potency. Calls of active or inactive are those of the source. The call rests on the fitted dose curve; in most records, active means well fitted inhibition curve with a large enough effect; inconclusive means small, poorly fitted or top-dose-only effect, or effect the other way; inactive means flat fitted curve, though single readings scatter.
# Assay: qHTS for Inhibitors of Plasmodium falciparum (CP250) proliferation (AID 504320)
# Details: P. falciparum CP250 in erythrocytes, SYBR Green DNA, 72 h; series mostly up to 6.7 µM
# From the text: Plasmodium falciparum is a virulent malarial parasite that kills 1-2 million people worldwide each year. Malaria not only inflicts tremendous suffering and morbidity on the human population, but has dramatically influenced the course of civilization with profound sociological and economic implications (Shah, S. 2010). Transmitted by mosquitoes, the sporozoite form of the parasite enters the blood stream to infect hepatocytes, where they become merozoites that infect red blood cells (erythrocytes). Within erythrocytes, merozoites begin a […] cycle of growth and division, after which the parasite is released to infect new red blood cells. Gametocytes, which form within erythrocytes as well, circulate in the bloodstream and are ingested by the mosquito, thereby completing the life cycle (see CDC website). To profile malarial lines for differential chemical responses and to identify inhibitors of malarial growth, an assay that measures P. falciparum growth and replication within erythrocytes was employed. This assay uses a DNA binding fluorescent dye (SYBR Green) to detect parasite DNA following cell lysis. Because mature erythrocytes lack DNA, only Plasmodium-derived DNA is detected. The P. falciparum line cp250, derived from a malarial isolate from Cambodia, (Mu, J., et al. 2010) was added to the panel of lines, Dd2, HB3, 7G8 and GB4 in this study. Laboratory of Assay Development and Screening Technology [ADST] and NIH Chemical Genomics Center [NCGC] Boston University, Chemistry Department, Center for Chemical Methodology and Library Development [CMLD-BU] NIH National Institute of Allergy and Infectious Diseases [NIAID]
# ADST Assay Protocol Summary: The 1536-well SYBR Green viability assay was based on the method of Bennett et al (2004) and described previously in 1536-well format (Yuan J., et al. 2009). For screening 3 ul culture medium was dispensed into 1536 well black clear bottom plates (Aurora Biotechnologies) using a Multidrop Combi (Thermo Fisher Scientific Inc.), 23 nL compounds in DMSO were added by a pin transfer (Cleveland, P.H. and Koutz, P.J, 2005) using a pin tool-based delivery system (Kalypsys), and 5 ul of erythrocytes infected with P. falciparum one of five lines (cp250, Dd2, HB3, 7G8 or GB4, 0.3% parasitemia, 2.5% hematocrit final concentration) were added. The plates were incubated at 37C in a humidified incubator in 5% CO2 for 72 h, and 2 ul lysis buffer (20 mM Tris HCl, 10 mM EDTA, 0.16% saponin, 1.6% triton X, 10X SYBR Green I (supplied as 10,000X final concentration by Invitrogen) was added to each well. The plates were mixed for 25 sec with gentle shaking and incubated overnight at room temperature in the dark. The following morning, fluorescence intensity at 485(14) nm excitation and 535(25) nm emission wavelengths was measured on an EnVision (Perkin Elmer) plate reader. Plate reads were normalized relative to the control inhibitor (0.29 uM artemisinin) and vehicle (DMSO) wells present on each plate and then corrected by an algorithm using vehicle-only control plates at the beginning and end of the compound plate stack. References Shah, S. (2010). The Fever: how malaria has ruled humankind for 500,000 years. New York, Sarah Crichton Books. CDC web site, http://www.cdc.gov/malaria/about/biology/index.html Mu, J., Myers, R.A., Jiang, H., Liu, S., Ricklefs, S., Waisberg, M., Chotivanich, K., Wilairatana, P., Krudsood, S., White, N.J., et Plasmodium falciparum genome-wide scans for positive selection, recombination hot spots and resistance to antimalarial drugs Nature Genetics 2010, 42, pp 268-271 Bennett TN, Paguio, M., Gligorijevic, B., Seudieu, C., Kosar, A. D., Davidson, E., and Roepe, P. D. Novel, rapid, and inexpensive cell-based quantification of antimalarial drug efficacy Antimicrobial Agents Chemother. 2004, 48(5): pp 1807-10 Yuan J, Johnson RL, Huang RL, Wichterman J, Jiang HY, Hayton K, Fidock DA, Wellems TE, Inglese J, Austin CP, Su XZ. […]
# Potency means the concentration at half of the fitted maximal effect.
row,SMILES,Potency
1,COCCN1C=C2C(=O)C(C)(OC(=O)CCC(=O)OC)C(=O)C(Br)=C2C=C1c1ccc(OC)cc1 (stereo not given),inactive
2,COC(=O)CCC(=O)OC1(C)C(=O)C=C2C=C(C3CC3)N(C3CCCC3)C=C2C1=O (stereo not given),inactive
3,COC/C=C/C1=CC2=CC(=O)C(C)(OC(=O)c3cnc4ccccc4n3)C(=O)C2=CN1CCc1c[nH]c2ccccc12 (stereo not given),inactive
4,COC/C=C/C1=CC2=CC(=O)C(C)(OC(=O)c3cnc4ccccc4n3)C(=O)C2=CN1c1ccc(CO)cc1 (stereo not given),inactive
5,C=CC[C@]1(C(=O)OC)C=C[C@H](C)[C@@H](c2ccccc2)N1C(=O)C(F)(F)F,inactive
6,CCN1C(=O)N[C@@H](c2ccccc2)[C@H](C(C)=O)[C@H]1C,inactive
7,CC(C)CN1C=C2C(=O)C(C)(OC(=O)C3CCCC3)C(=O)C=C2C=C1c1ccsc1 (stereo not given),inactive
8,COc1ccc(C2=CC3=C(Br)C(=O)C(C)(OC(=O)c4ccco4)C(=O)C3=CO2)cc1 (stereo not given),inactive
9,CCOC(=O)CN1C(=O)N[C@@H](CCc2ccccc2)C(C(C)=O)=C1C,inactive
10,CCN1C(=O)N[C@@H](CCc2ccccc2)C(C(=O)OC)=C1C,inactive
11,COC(=O)C1=C(C(=O)OC)[C@@H]2N(C)c3ccccc3[C@@]23C[C@@H](CO)N(C(=O)c2ccco2)C3=N1,inactive
12,CCCCC1=CC2=CC(=O)C(C)(OC(=O)CC)C(=O)C2=CN1C1CCCCC1 (stereo not given),inactive
13,COc1cccc(CC(=O)N2CCc3nc(-c4ccccc4)c4c(c3C2)CO[C@@H](C)C4)c1,inactive
14,CCN1C(=O)N[C@@H](c2ccc(Br)cc2)C(C(C)=O)=C1C,inactive
15,CC1(OC(=O)CCc2ccccc2)C(=O)C=C2C=C(c3ccc(C#N)cc3)N(CCN3CCOCC3)C=C2C1=O (stereo not given),inactive
16,COC(=O)C1=C(C)N(Cc2ccccc2)C(=S)NC1c1cccc(F)c1 (stereo not given),inactive
17,COC(=O)C1=C(C(=O)OC)[C@@H]2N(C)c3ccc(OC)cc3[C@@]23C[C@@H](C(=O)OC)N=C3N1,inactive
18,C=CCN1C=C2C(=O)C(C)(OC(=O)C3CCCC3)C(=O)C(c3ccccc3)=C2C=C1CCCC(=O)OC (stereo not given),inactive
19,O=C1c2cc(Br)ccc2O[C@@H](c2ccc3c(c2)OCO3)[C@@H]1O,inactive
20,CC1(C)O[C@@H](C(O)(c2cc(F)c(F)c(F)c2)c2cc(F)c(F)c(F)c2)[C@H](C(O)(c2cc(F)c(F)c(F)c2)c2cc(F)c(F)c(F)c2)O1,849 nM (active)

row,SMILES,Potency
1,COC(=O)C1=C(C)N(Cc2ccccc2)C(=O)N[C@H]1CCc1ccccc1,inactive
2,COC(=O)CCC(=O)OC1(C)C(=O)C2=CN(CC(C)C)C(c3ccc(OC)cc3)=CC2=C(Br)C1=O (stereo not given),inactive
3,CCN1C(=O)N[C@@H](c2cccc(C(F)(F)F)c2)[C@@H](C(=O)OC)[C@H]1C,inactive
4,CC(=O)C1=C(C)N(Cc2ccccc2)C(=O)N[C@H]1c1cccc(F)c1,inactive
5,COC(=O)C1=C(C(=O)OC)[C@@H]2N(C)c3ccccc3[C@@]23C[C@@H](C(=O)OC)N(C(C)=O)C3=N1,inactive
6,COC(=O)C1=C(C(=O)OC)[C@@H]2N(Cc3ccccc3)c3ccccc3[C@@]23C[C@@H](C(=O)OC)N(C(=O)NCCBr)C3=N1,inactive
7,CC1(OC(=O)C2CCCC2)C(=O)C=C2C=C(c3ccsc3)N(CCCCO)C=C2C1=O (stereo not given),inactive
8,CCN(CC)CCCN1C=C2C(=O)C(C)(OC(=O)C3CCCC3)C(=O)C(c3ccccc3)=C2C=C1CCCC(=O)OC (stereo not given),inactive
9,COc1ccc(-c2nc3c(c4c2C[C@H](c2ccccc2)OC4)CN(C(=O)NCCc2c[nH]c4ccccc24)CC3)c(C)c1,inactive
10,CCOC(=O)CN1C(=O)N[C@@H](c2cccs2)C(C(C)=O)=C1C,inactive
11,CCN1C(=O)N[C@H](c2ccccc2)C(C(C)=O)=C1C,inactive
12,CCN1C(=O)N[C@@H](c2ccco2)C(C(C)=O)=C1C,inactive
13,COC(=O)CCCC1=CC2=CC(=O)C(C)(OC(=O)c3cccs3)C(=O)C2=CN1C(CO)CO (stereo not given),inactive
14,CCOC(=O)CN1C(=O)NC(c2cccc(C(F)(F)F)c2)C(C(C)=O)=C1C (stereo not given),inactive
15,COC(=O)CCCC1=CC2=C(c3ccccc3)C(=O)C(C)(OC(=O)C3CCCC3)C(=O)C2=CN1CCc1ccccn1 (stereo not given),inactive
16,COCCN1C(=O)N[C@@H](c2cccc(C(F)(F)F)c2)C(C(=O)OC)=C1C,inactive
17,COCCN1C(=O)N[C@@H](c2cccc(F)c2)C(C(C)=O)=C1C,inactive
18,COC(=O)C1=C(C(=O)OC)[C@@H]2N(C)c3ccccc3[C@@]23C[C@@H](C(=O)OC)N(C(=O)CC(C)C)C3=N1,inactive
19,CCCCC1=CC2=CC(=O)C(C)(OC(=O)CC)C(=O)C2=CN1CCCOC(C)C (stereo not given),inactive
20,COC(=O)[C@@H]1[C@H](CCc2ccccc2)NC(=O)N(Cc2ccccc2)[C@H]1C,inactive
